Results published in PubChem BioAssay (Tox21).
A number with no mark means an inactive call. Inconclusive results are not listed. Entries that show only a call come without a potency. Active and inactive are the calls of the source. Unless noted, calls come from the whole dose curve; as a rule, active = well fitted curve in the direction sought with a large enough effect in the repeat runs; inconclusive = weak or mixed curves; inactive = no such curve, though single readings can be large; an effect the other way counts as inactive or inconclusive.

What was measured:
[1] = qHTS assay to identify small molecule agonists or antagonists of the thyroid stimulating hormone receptor (TSHR) signaling pathway - wild type cell line counter screen (AID 1259384; calls by dose curve)
How it was run: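 Wild-type Hek293 cells, 800/well, 18 h at 37C, then compound with Ro20-1724 for 30 min RT. cAMP by HTRF (cAMP-d2/anti-cAMP cryptate), 1 h RT, fluorescence read. 15 concentrations, triplicates.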

[2] = qHTS assay to identify small molecule agonists of the estrogen receptor alpha (ER-alpha) signaling pathway in the presence of an antagonist - cell viability counter screen (AID 1259386);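 note: series mostly up to about 92 µM; cells exposed to compounds for 22 h at 37 °C before the viability read; nearly all actives have a fitted effect of over 30% in size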
How it was run: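 VM7Luc4E2, stripped-serum pre-culture 5 d; 24hr plating; +ICI-182,780 10.0nM final; cpds 15 conc, 22hr, 37C/5% CO2; CellTiter-Fluor added at 21hr, fluorescence 1hr later.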

[3] = target: Progesterone receptor (Homo sapiens) (UniProt P06401); assay: qHTS assay to identify small molecule agonists of the progesterone receptor (PR) signaling pathway (AID 1346784; calls by dose curve; note: nearly all actives have a fitted effect of over 30% in size; note: potency is the fitted concentration of half-maximal effect)
Progesterone receptor (Homo sapiens), sequence (P06401 whole entry, looked up): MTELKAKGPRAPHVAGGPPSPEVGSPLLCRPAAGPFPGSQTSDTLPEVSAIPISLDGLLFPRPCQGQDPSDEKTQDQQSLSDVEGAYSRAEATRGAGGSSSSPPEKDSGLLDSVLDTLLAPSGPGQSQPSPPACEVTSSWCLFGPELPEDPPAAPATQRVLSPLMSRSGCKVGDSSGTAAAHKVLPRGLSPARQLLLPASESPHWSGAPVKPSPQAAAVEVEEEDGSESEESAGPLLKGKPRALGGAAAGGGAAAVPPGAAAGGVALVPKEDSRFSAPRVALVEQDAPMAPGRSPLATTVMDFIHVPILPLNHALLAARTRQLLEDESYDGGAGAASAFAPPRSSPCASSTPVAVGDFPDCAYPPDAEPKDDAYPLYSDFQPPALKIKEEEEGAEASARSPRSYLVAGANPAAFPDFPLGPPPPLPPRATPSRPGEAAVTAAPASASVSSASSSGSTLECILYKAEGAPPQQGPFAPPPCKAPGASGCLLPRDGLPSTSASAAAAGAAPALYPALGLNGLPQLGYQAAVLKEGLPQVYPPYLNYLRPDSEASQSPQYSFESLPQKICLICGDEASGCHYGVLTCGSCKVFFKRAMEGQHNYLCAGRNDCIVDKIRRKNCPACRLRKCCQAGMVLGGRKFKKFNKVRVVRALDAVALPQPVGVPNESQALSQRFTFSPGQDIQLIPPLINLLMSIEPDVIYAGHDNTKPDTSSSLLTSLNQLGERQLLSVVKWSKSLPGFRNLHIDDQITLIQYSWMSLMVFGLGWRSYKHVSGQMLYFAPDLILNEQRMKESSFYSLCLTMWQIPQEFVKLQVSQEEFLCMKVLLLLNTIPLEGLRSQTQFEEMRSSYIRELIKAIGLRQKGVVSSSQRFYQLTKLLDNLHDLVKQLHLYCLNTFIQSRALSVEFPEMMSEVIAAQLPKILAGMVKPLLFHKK
How it was run: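 PR-UAS-bla HEK 293T cells carrying a UAS-driven beta-lactamase reporter were seeded in medium with 2% charcoal-stripped FBS, preincubated 6 hr at 37C, then exposed to compounds in DMSO for 16 hr; agonism was read by LiveBLAzer B/G FRET fluorescence.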

[4] = target: Progesterone receptor (Homo sapiens) (UniProt P06401); assay: qHTS assay to identify small molecule antagonists of the progesterone receptor (PR) signaling pathway (AID 1346795; active = well fitted inhibition curve with a large enough effect in the signal ratio in the repeat runs, not every such curve was filed as active; the % refers to the signal ratio)
How it was run: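 PR-UAS-bla HEK293T cells carrying a UAS-driven beta-lactamase reporter were plated in medium with 2% charcoal-stripped FBS and rested 6 hr at 37C. Compounds were added with 1 nM R5020 (final) for 16 hr, then FRET substrate loaded 2 hr at room temperature.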

[5] = qHTS assay to identify small molecule agonists of the TGF-beta/Smad signaling pathway (AID 1346859; active = well fitted activation curve with a large enough effect in the signal ratio in the repeat runs, not every such curve was filed as active; the % refers to the signal ratio; note: series mostly up to about 77 µM)
How it was run: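 HEK 293T cells stably carrying a beta-lactamase reporter driven by the Smad binding element were seeded overnight, exposed to DMSO-dissolved compounds for 5 hr at 37 C, 5% CO2, then loaded with FRET substrate for 2 hr at room temperature.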

[6] = Human pregnane X receptor (PXR) small molecule agonists, qHTS cell viability counter screen (AID 1346977); note: nearly all actives have a fitted effect of over 50% in size
How it was run: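 PXR-Luc HepG2 cells in medium with 5% charcoal-stripped FBS were pre-incubated 5hr, then exposed to compounds for 24hr at 37C. Viability was read in the same wells by CellTiter-Fluor fluorescence, reagent added after 23hr with a 1hr incubation.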

[7] = Caspase-3/7 induction in HepG2 cells by small molecules, qHTS assay (AID 1346978); note: nearly all actives have a fitted effect of over 15% in size
How it was run: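 Wild-type HepG2 cells, 2,000/well, settled 5 hr at 37 C and 5% CO2, then compound-treated for 17 hr; caspase-3/7 activity read by luminescent Caspase-Glo 3/7 after 30 min at room temperature.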

[8] = Caspase-3/7 induction in CHO-K1 cells by small molecules, qHTS cell viability counter screen (AID 1346979); note: nearly all actives have a fitted effect of over 35% in size; note: potency is the fitted concentration of half-maximal effect
How it was run: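 Wild-type CHO-K1 cells were seeded at 1,500 per well, rested 5hr at 37 C, then exposed to compounds in DMSO. After 16hr, CellTiter-Fluor reagent was added and fluorescence read 1hr later as the viability measure.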

[9] = Caspase-3/7 induction in CHO-K1 cells by small molecules, qHTS assay (AID 1346980); note: nearly all actives have a fitted effect of over 15% in size
How it was run: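 Wild-type CHO-K1 cells exposed to compounds for 17hr at 37 C, 5% CO2. Caspase-3/7 activity then measured by Caspase-Glo 3/7 luminescence after 30min at room temperature.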

[10] = Caspase-3/7 induction in HepG2 cells by small molecules, qHTS cell viability counter screen (AID 1346981); note: series mostly up to about 92 µM; nearly all actives have a fitted effect of over 30% in size
How it was run: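 HepG2, WT, 2,000 cells/well; 5 hr pre-incubation 37 C/5% CO2; compound pin-transferred from DMSO; 16 hr exposure; CellTiter-Fluor, 1 hr; fluorescence read.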

[11] = target: Nuclear receptor subfamily 1 group I member 2 (Homo sapiens) (UniProt O75469); assay: Human pregnane X receptor (PXR) small molecule agonists, qHTS assay (AID 1346982); note: nearly all actives have a fitted effect of over 35% in size; note: potency is the fitted concentration of half-maximal effect
Nuclear receptor subfamily 1 group I member 2 (Homo sapiens), sequence (O75469 whole entry, looked up): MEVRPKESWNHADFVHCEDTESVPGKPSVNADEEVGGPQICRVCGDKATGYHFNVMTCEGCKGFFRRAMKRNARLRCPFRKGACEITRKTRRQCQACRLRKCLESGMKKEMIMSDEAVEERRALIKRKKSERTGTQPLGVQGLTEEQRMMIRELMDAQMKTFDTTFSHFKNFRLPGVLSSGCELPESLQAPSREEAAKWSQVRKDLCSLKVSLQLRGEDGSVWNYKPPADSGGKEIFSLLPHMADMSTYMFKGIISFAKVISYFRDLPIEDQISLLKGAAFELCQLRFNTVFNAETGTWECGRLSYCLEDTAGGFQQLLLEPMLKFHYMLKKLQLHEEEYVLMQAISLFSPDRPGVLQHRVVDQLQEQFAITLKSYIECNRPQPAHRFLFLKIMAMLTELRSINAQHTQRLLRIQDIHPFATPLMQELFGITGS
How it was run: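 Luciferase signal from ONE-Glo (30 min, room temperature) measured activation of hPXR-driven CYP3A4 reporter expression in PXR-Luc HepG2 cells treated with compounds for 24 hr at 37 C.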

[12] = qHTS assay to identify small molecule antagonists of the progesterone receptor (PR) signaling pathway - cell viability counter screen (AID 1346798); note: series mostly up to about 92 µM; nearly all actives have a fitted effect of over 50% in size
How it was run: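 PR-UAS-bla HEK293T cells in medium with 2% charcoal-stripped FBS were treated with compounds plus R5020 for 16 hr at 37C. Cell viability was then read by CellTiter-Glo luminescence after 30 min at room temperature in the same wells.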

[13] = qHTS assay to identify small molecule agonists of the progesterone receptor (PR) signaling pathway - cell viability counter screen (AID 1346799; calls by dose curve; note: nearly all actives have a fitted effect of over 45% in size)
How it was run: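 PR-UAS-bla HEK293T cells, 3,000 per well in medium with 2% charcoal-stripped FBS, were preincubated 6 hr at 37C, then exposed to compounds for 16 hr; viability was read as CellTiter-Glo luminescence after 30 min at room temperature.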

[14] = qHTS assay to identify small molecule antagonists of the TGF-beta/Smad signaling pathway - cell viability counter screen (AID 1346824); note: nearly all actives have a fitted effect of over 50% in size
How it was run: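 SBE-bla HEK 293T cells, incubated overnight, then compound plus 0.25 ng/mL TGF-beta1 (stock added) for 5 hr at 37 C. Viability was read in the same wells by CellTiter-Glo luminescence after 30 min at room temperature.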

[15] = qHTS assay to identify small molecule agonists of the TGF-beta/Smad signaling pathway - cell viability counter screen (AID 1346829); note: top concentration of the series differs between compounds; nearly all actives have a fitted effect of over 45% in size
How it was run: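 CellTiter-Glo luminescence readout; SBE-bla HEK 293T cells, overnight plating, compound 5 hr at 37 C/5% CO2, then bla substrate 2 hr RT, then CellTiter-Glo 30 min RT.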

[16] = target: Thyrotropin-releasing hormone receptor (Homo sapiens) (UniProt P34981); assay: qHTS assay to identify small molecule antagonists of the thyrotropin-releasing hormone receptor (TRHR) signaling pathway (AID 1346877; active = well fitted inhibition curve with a large enough effect in the repeat runs, not every such curve was filed as active; note: series mostly up to about 51 µM)
Thyrotropin-releasing hormone receptor (Homo sapiens), sequence (P34981 whole entry, looked up): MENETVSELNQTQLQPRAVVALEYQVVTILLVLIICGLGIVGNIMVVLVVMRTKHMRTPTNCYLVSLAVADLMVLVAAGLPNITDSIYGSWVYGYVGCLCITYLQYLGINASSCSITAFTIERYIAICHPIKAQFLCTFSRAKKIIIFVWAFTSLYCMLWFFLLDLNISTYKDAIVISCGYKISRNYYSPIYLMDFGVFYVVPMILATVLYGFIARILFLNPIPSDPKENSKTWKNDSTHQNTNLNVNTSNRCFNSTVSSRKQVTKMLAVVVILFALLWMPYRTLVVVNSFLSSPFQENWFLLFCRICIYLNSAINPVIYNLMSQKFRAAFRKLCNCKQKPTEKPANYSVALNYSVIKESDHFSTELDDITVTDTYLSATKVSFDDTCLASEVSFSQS
How it was run: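 Intracellular calcium fluorescence, read kinetically every second over 3 min, reports TRH-evoked signalling in HEK293 cells carrying TRHR. Test compounds were added 5 min ahead of a 1 nM TRH challenge.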

[17] = target: Thyrotropin-releasing hormone receptor (Homo sapiens) (UniProt P34981); assay: qHTS assay to identify small molecule agonists of the thyrotropin-releasing hormone receptor (TRHR) signaling pathway (AID 1346891; calls by dose curve; note: series mostly up to about 58 µM)
How it was run: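 TRHR-expressing HEK293 cells were plated 18 h at 37 °C/5% CO2, loaded with calcium dye 2 h at 37 °C, then given compound in DMSO; fluorescence was read kinetically for 3 min at 1 s intervals.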

Q: Which cAMP activity change [1] does the source give for `c1cc2ccc3ccc4ccc5cccc6c(c1)c2c3c4c56` here?
A: The cAMP activity change was 5.35% [at 3.27 µM].

Q: What about the activity change, negative = cytotoxicity [2] of the same compound?
A: Its activity change, negative = cytotoxicity is 1.86% [at 3.27 µM].

Q: And the Potency [3]?
A: Its Potency is 0.385 µM (active).

Q: What about the activity change, negative = inhibition [4] of the same compound?
A: The activity change, negative = inhibition was 17.5% [at 3.27 µM].

Q: And the activation [5]?
A: The activation was 25.1% [at 2.72 µM].

Q: What about the activity change, negative = cytotoxicity [6] of the same compound?
A: Its activity change, negative = cytotoxicity is 0.555% [at 3.27 µM].

Q: What about the caspase activation [7] of the same compound?
A: The caspase activation was 1.34% [at 3.27 µM].

Q: What about the activity change, negative = cytotoxicity [8] of the same compound?
A: The activity change, negative = cytotoxicity was 14.9% [at 3.27 µM].

Q: What about the caspase-3/7 activation [9] of the same compound?
A: The caspase-3/7 activation was 0.273% [at 3.27 µM].

Q: What about the activity change, negative = cytotoxicity [10] of the same compound?
A: Its activity change, negative = cytotoxicity is -2.99% [at 3.27 µM].

Q: And the activation [11]?
A: Its activation is 3.44% [at 3.27 µM].

Q: Which outcome [2] does the source give for `COc1ccc(Cl)cc1C` here?
A: The outcome was “inactive”.

Q: What about the Potency [3] of the same compound?
A: Its Potency is “inactive”.

Q: And the Potency [4]?
A: The Potency was “inactive”.

Q: What about the outcome [12] of the same compound?
A: The outcome was “inactive”.

Q: And the Potency [13]?
A: The Potency was “inactive”.

Q: What about the outcome [14] of the same compound?
A: Its outcome is “inactive”.

Q: And the outcome [15]?
A: The outcome was “inactive”.

Q: And the outcome [5]?
A: Its outcome is “inactive”.

Q: What about the outcome [16] of the same compound?
A: Its outcome is “inactive”.

Q: And the Potency [17]?
A: Its Potency is “inactive”.

Q: What about the outcome [6] of the same compound?
A: The outcome was “inactive”.

Q: And the outcome [7]?
A: The outcome was “inactive”.

Q: What about the Potency [8] of the same compound?
A: Its Potency is “inactive”.

Q: And the outcome [9]?
A: Its outcome is “inactive”.

Q: And the outcome [10]?
A: Its outcome is “inactive”.

Q: What about the Potency [11] of the same compound?
A: Its Potency is “inactive”.

Q: What does the source list for `CCCCCCCCC1CO1` (configuration not stated)?
A: outcome [1]: inactive; outcome [2]: inactive; Potency [3]: inactive; Potency [4]: inactive; outcome [12]: inactive; Potency [13]: inactive; outcome [14]: inactive; outcome [15]: inactive; outcome [5]: inactive; outcome [6]: inactive; outcome [7]: inactive; Potency [8]: inactive; outcome [9]: inactive; outcome [10]: inactive; Potency [11]: 55.7 µM (active)

Q: Which results are given for `Cc1nc2ccc(Cl)cc2[nH]1`?
A: outcome [1]: inactive; outcome [2]: inactive; Potency [3]: inactive; Potency [4]: inactive; outcome [12]: inactive; Potency [13]: inactive; outcome [15]: inactive; outcome [5]: inactive; outcome [16]: inactive; Potency [17]: inactive; outcome [7]: inactive; Potency [8]: 17.2 µM (active); outcome [9]: inactive; Potency [11]: 12.2 µM (active)

Q: Which outcome [1] does the source give for `CCCCCCCCS(=O)(=O)O` here?
A: The outcome was “inactive”.

Q: What about the outcome [2] of the same compound?
A: Its outcome is “inactive”.

Q: And the Potency [4]?
A: Its Potency is “inactive”.

Q: What about the outcome [12] of the same compound?
A: The outcome was “inactive”.

Q: And the Potency [13]?
A: Its Potency is “inactive”.

Q: And the outcome [14]?
A: Its outcome is “inactive”.

Q: And the outcome [15]?
A: Its outcome is “inactive”.

Q: And the outcome [5]?
A: The outcome was “inactive”.

Q: And the outcome [16]?
A: Its outcome is “inactive”.

Q: And the Potency [17]?
A: Its Potency is “inactive”.

Q: And the outcome [6]?
A: Its outcome is “inactive”.

Q: And the outcome [7]?
A: The outcome was “inactive”.

Q: And the Potency [8]?
A: Its Potency is “inactive”.

Q: And the outcome [9]?
A: Its outcome is “inactive”.

Q: What about the outcome [10] of the same compound?
A: Its outcome is “inactive”.

Q: And the Potency [11]?
A: The Potency was “inactive”.
